In the library only some 1.7% were active in any assay of this set; here they are far more common.
GLP1R ag = GLP-1 receptor (human) agonism; P43220; HEK293 GLP-1R CRE-luciferase, luminescence, 4-6 h; cells express a hypersensitive GLP-1R form; Potency, µM (top dose mostly 45.6 µM), for inactives: at the top dose activation, actives largely listed as activators; 380,000 tested, 0.007% active; note: potency is the fitted concentration of half-maximal effect; % of control where 0% means no effect
GLP1R cytotox = cytotoxic in the GLP-1 receptor inverse agonist counter-screen. HEK293 cAMP-luciferase reporter cells, luminescence, 24 h. Potency, µM (top dose mostly 38.3 µM), inactives show top-dose activity change, negative = inhibition, usual class: inhibitors. 410,000 tested, 0.13% active. AID 624418;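 note: loss of luciferase light is scored as toxicity; potency is the fitted concentration of half-maximal effect; % is set by controls: 0 for no effect and ±100 for the full control effect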
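A 23 nL compound transfer followed 12 hours of cell culture at 37 deg C; exposure then lasted 24 hr. Luciferase assay detection reagent was dispensed and plates read for luminescence after a 12 min room-temperature wait.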
IDH1 R132H inh = blocks human mutant IDH1 R132H enzyme; 390,000 tested, 0.093% active; Potency, µM (series often up to 76.6 µM), for inactives: top-dose activity change, negative = inhibition, actives largely listed as inhibitors; IDH1-R132H enzyme, NADPH consumption, diaphorase/resazurin fluorescence; AID 602179; note: potency is the fitted concentration of half-maximal effect; % is set by controls: 0 for no effect and ±100 for the full control effect; nearly all actives have a fitted effect of over 65% in size
Target sequence (O75874 whole entry R132H, stated change not applied): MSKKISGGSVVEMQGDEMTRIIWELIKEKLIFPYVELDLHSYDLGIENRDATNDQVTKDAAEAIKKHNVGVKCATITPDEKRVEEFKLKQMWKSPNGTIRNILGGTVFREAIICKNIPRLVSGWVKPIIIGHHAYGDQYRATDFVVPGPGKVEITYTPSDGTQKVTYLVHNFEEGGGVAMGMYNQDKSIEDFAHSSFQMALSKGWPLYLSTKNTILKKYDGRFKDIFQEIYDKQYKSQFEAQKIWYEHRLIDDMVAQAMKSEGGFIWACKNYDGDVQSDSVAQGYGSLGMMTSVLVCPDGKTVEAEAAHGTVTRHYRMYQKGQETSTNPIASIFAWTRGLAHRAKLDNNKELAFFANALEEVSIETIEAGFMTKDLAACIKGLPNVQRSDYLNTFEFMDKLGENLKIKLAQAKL
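IDH1-R132H (0.5 ug/mL) preincubated 30 min with compound, then NADPH (0.016 mM) and alpha-KG (2 mM) added; 80 min at RT, pH 7.5. Remaining NADPH coupled via diaphorase/resazurin to fluorescence (540/590 nm); concentration-response curves normalized to no-enzyme control.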
PTHR1 agonist = activates the human parathyroid hormone receptor PTHR1; Q03431; AID 743266; HEK293 GP2 PTHR1 cells, GloSensor cAMP luminescence, 1 h; Potency, µM (top dose mostly 115 µM), without a hit: top-dose activation, most hits filed as activators; 410,000 tested, 0.075% active; note: potency is the fitted concentration of half-maximal effect; nearly all actives have a fitted effect of over 55% in size
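HEK-293-derived GP2 cells expressing PTHR1 and a GloSensor cAMP reporter, 3,000/well, plated overnight, given luciferin plus IBMX (each 0.5 mM as added) for 1 h at 37 °C, then compound for 1 h at 37 °C. Luminescence was read after 15 min at room temperature.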
GLP1R inv ag = acts as inverse agonist at human GLP-1 receptor | P43220 | HEK293 GLP-1R CRE-luciferase, luminescence, 24 h; GLP-1R form is constitutively active | Potency, µM (series often up to 38.3 µM), inactives show at the highest dose activity change, negative = inhibition, actives largely listed as inhibitors | 410,000 tested, 1.6% active | AID 624417; note: potency is the fitted concentration of half-maximal effect; % is set by controls: 0 for no effect and ±100 for the full control effect; nearly all actives have a fitted effect of over 55% in size
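Luminescence readout: a drop in cAMP-driven luciferase signal flags inverse agonism at a constitutively active GLP-1R stably expressed in HEK293. Compound exposure lasted 24 hr at 37 deg C, 5% CO2.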
LDHA block = LDHA (human) enzyme inhibition | purified LDHA, NADH/diaphorase-resazurin fluorescence; stronger effect = lower value | activity change, % (values are at about 110 or 230 µM) | 480,000 tested, 0.15% active | P00338; in the data active = activity change below about -30%; inconclusive = mostly about -25% to -30%;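 note: plate controls were DMSO wells for no effect and wells without enzyme for full effect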
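Remaining NADH was detected by diaphorase (0.133 mg/mL) converting 37 µM resazurin to fluorescent resorufin, read at 0 and 20 minutes. The preceding 5-minute room-temperature reaction used 2 nM LDHA, 0.2 mM sodium pyruvate and 0.06 mM NADH at pH 7.4.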
IDH1 autofl = autofluorescence interference, mutant IDH1 hit counter-screen; shares compounds with IDH1 R132H inh; Resorufin detection reagent fluorescence interference, cell-free; inhibition of signal, % at 51.2 µM; 750 tested, under 10 active; AID 623980;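 note: 0% = wells with normal resorufin and full inhibition = wells lacking resorufin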
IDH1 WT = selectivity of mutant IDH1 inhibitors: human wild-type IDH1; shares compounds with IDH1 R132H inh; WT IDH1 enzyme, NADPH diaphorase/resazurin fluorescence; Potency, µM (highest dose often 115 µM), for the others: top-dose activity change, negative = inhibition, most hits filed as inhibitors; 750 tested, 9% active;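 note: potency is the fitted concentration of half-maximal effect; 0% = full WT IDH1 enzyme control and full inhibition = no enzyme wells; nearly all actives have a fitted effect of over 55% in size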
Target sequence (O75874 whole entry, looked up): as the sequence (O75874 whole entry R132H, stated change not applied) above, with H132R counted along it
IDH1 R132H conf = inhibits human mutant IDH1 enzyme in cherrypick confirmation; Potency, µM (doses to about 76.6 µM), for the others: at the top dose activity change, negative = inhibition, actives largely listed as inhibitors; 750 tested, 83% active; IDH1 R132H enzyme, NADPH diaphorase/resazurin fluorescence; shares compounds with IDH1 R132H inh; note: potency is the fitted concentration of half-maximal effect; nearly all actives have a fitted effect of over 50% in size
* marks the source's active call; other numbers are inactive results; i = inactive; ? = inconclusive; · = not tested or not shown; [ ] = another dose, or the depositor's remark. Unless noted, calls come from the whole dose curve; as a rule, active = well fitted curve in the direction sought with a large enough effect; inconclusive = small, poorly fitted or top-dose-only effect, or another doubt; inactive = no such curve, though single readings can be large; an effect the other way counts as inactive or inconclusive.

SMILES | GLP1R ag | GLP1R cytotox | IDH1 R132H inh | PTHR1 agonist | GLP1R inv ag | LDHA block | IDH1 autofl | IDH1 WT | IDH1 R132H conf
Cc1cc(NC(=O)CCC(=O)N(c2cccnc2)C(C(=O)NC2CCCC2)c2ccccc2)no1 (stereo unspecified) | -4% | -2% | ? | -8%[57.5 µM] | 0% | -6 | 3 | 7% | ?
COc1c(CC=C(C)C)cc(C2CC(=O)c3c(O)cc(O)cc3O2)cc1CC=C(C)C (stereo unspecified) | 3% | ? | 35µM* | -30% | ? | -12 | -1 | 40µM* | 25µM*
Cc1ccc(/C=C/C(=O)c2cc(Br)ccc2OC(=O)c2ccco2)cc1 | -10% | -28% | 4% | -6%[57.5 µM] | ? | -4 | · | · | ·
CSc1nc(N(C)NC(=O)c2ccc(Cl)cc2)c2ccccc2n1 | 1% | -49% | 46µM* | i | -3% | -12 | 4 | 2% | 22µM*
COc1cc(/C=C(\C#N)C(=O)NCc2ccccc2)ccc1OCc1ccc(C(=O)O)cc1 | -2% | -6% | 5% | -34% | 13% | -13 | · | · | ·
Cc1nc(-c2ccc(C)c(S(=O)(=O)N3CCCC(C(=O)NCc4ccc5c(c4)OCO5)C3)c2)no1 (stereo unspecified) | · | · | · | · | · | 6 | · | · | ·
O=C(NCc1ccco1)C(c1ccco1)N(Cc1cccs1)C(=O)Cn1nnc2ccccc21 (stereo unspecified) | -4% | -1% | 1% | -6% | -27% | -6 | · | · | ·
CCn1nc(C)c2c(-c3ccccc3)cc(=O)n(C(C)C(=O)Nc3cc(C)ccc3C)c21 (stereo unspecified) | · | 26% | 16% | -6% | 12% | -8 | · | · | ·
O=S(=O)(NCC(Nc1ccc(Cl)cc1)c1ccccc1)c1ccccc1 (stereo unspecified) | -16% | ? | ? | -21% | ? | -2 | 2 | -6% | 22µM*
CC1CCCN(CCOCCOc2ccc(Br)cc2Cl)C1 (stereo unspecified) | 10% | -24% | -7% | -12% | ? | ? | · | · | ·
Cc1ccc(N2C(S)=C(C#N)C(=O)NC2c2cccs2)cc1 (stereo unspecified) | -1% | -15% | 52µM* | -20% | -21% | -2 | 4 | 20% | ?
Cc1ccc(Nc2cc(C)c(C#N)c3nc4ccccc4n23)c(C)c1 | 0% | 2% | 40µM* | -24% | 13% | -2 | 1 | -2% | 14µM*
CCc1cccc(CC)c1-n1c(SCC(=O)N2CCc3ccccc3C2)nnc1-c1cccnc1 | 1% | -23% | 52µM* | -23% | ? | -5 | -1 | 1% | 14µM*
O=C1c2[nH]nc(-c3ccccc3O)c2C(c2cccc(Br)c2)N1Cc1ccncc1 (stereo unspecified) | · | ? | ? | i | 13µM* | 0 | -3 | -3% | 25µM*
CCOc1ccc(N2C(=O)c3[nH]nc(-c4ccccc4)c3C2c2ccc(O)c(OC)c2)cc1 (stereo unspecified) | · | -20% | ? | -33% | 8% | 6 | 0 | 1% | 20µM*
COc1ccc2c(c1)c1ncn(CCN3CCCC3)c(=O)c1n2C | 21% | -9% | -1% | -7%[57.5 µM] | 5% | 1 | · | · | ·
CCOC(=O)c1cc(-c2ccncc2)nc2c1c(C)nn2-c1ccccn1 | 10% | -5% | ? | -20% | 11% | 8 | -2 | ? | 22µM*
Cc1cc(C)cc(N(C(=O)Cc2cccs2)C(C(=O)NC2CCCCC2)c2ccccn2)c1 (stereo unspecified) | -3% | -30% | ? | i | -3% | 0 | 3 | 10% | 14µM*
Cc1oc(-c2ccccc2)nc1CNC(=O)Nc1ccccc1Cl | · | · | · | · | · | 0 | · | · | ·
C#CC(=O)N(c1cc(OC)ccc1OC)C(C(=O)NC1CCCC1)c1cccs1 (stereo unspecified) | -42% | 5µM* | ? | -28% | 7.9µM* | -9 | -7 | 11% | 45µM*
Cc1cc(C)cc(OCCSc2nc(-c3ccc(C(C)(C)C)cc3)nc3cc(=O)[nH]n23)c1 | · | 5% | ? | -72% | -4% | 1 | -5 | ? | 25µM*
O=C(CNC(=O)c1ccc(F)cc1)c1ccc(Cl)cc1 | 7% | -1% | 0% | -3% | ? | 0 | · | · | ·
CCOc1cccc(N(C(=O)Cc2cccs2)C(C(=O)NC2CCCCC2)c2cccn2C)c1 (stereo unspecified) | -3% | -13% | ? | i | ? | -5 | -2 | 7% | 16µM*
CCN(CC)C(=O)c1sc2c(c1C)c(=O)n(CCc1ccccc1)c(=O)n2Cc1cccc(Cl)c1 | · | 1% | 32µM* | -67% | ? | 2 | -6 | 3% | 11µM*
CC(C)(C)OC(=O)N1CCC(c2cc(=O)n3[nH]cc(C(=O)Nc4ccc(F)c(Cl)c4)c3n2)CC1 | 8% | 9% | ? | -15% | 29% | -3 | -8 | ? | 10µM*
COc1ccc2c(C(=O)c3ccc(C)cc3)n(Cc3ccc(C(N)=O)cc3)[n+]([O-])c2c1 | -7% | 10% | ? | i | 9% | -1 | 4 | -19% | 16µM*
COc1ccc(-c2ccc([C@H]3[C@@H]4C=CCC[C@@]4(C)C(=O)N3Cc3ccccc3)c(F)c2)cc1 | -5% | 31% | 9% | -2% | ? | -1 | · | · | ·
CCNS(=O)(=O)c1ccc(NC(=O)C2c3ccccc3Oc3ccccc32)cc1 | · | · | · | · | · | 0 | · | · | ·
Cc1cccc(-n2c(SCC(=O)Nc3ccccc3Cl)nc3n[nH]c(C)c3c2=N)c1 | · | -15% | ? | i | ? | 1 | -9 | -2% | 25µM*
Cc1ccccc1C(C(=O)NC1CCCC1)N(C(=O)Cc1cccs1)c1ccc2c(c1)OCCO2 (stereo unspecified) | 5% | -1% | 6.6µM* | i | ? | -4 | 3 | 0% | 4µM*
